Data reported in PubChem BioAssay (Tox21).
Where “and” joins values, the source holds several entries; their conditions need not be identical. Identical values can stand only once. Results filed as inconclusive are left out. Entries that show only a call come without a potency. Calls of active or inactive are those of the source. Unless noted, calls follow the shape of the dose curve; as a rule, active = well fitted curve in the direction sought with a large enough effect in the repeat runs; inconclusive = weak or mixed curves; inactive = no such curve, though single readings can be large; an effect the other way counts as inactive or inconclusive.

Tests used:
[1] = qHTS assay to identify small molecule agonists of the RXR signaling pathway - cell viability counter screen (AID 1159529); also: nearly all actives have a fitted effect of over 50% in size; also: potency is read from the fitted curve at half-maximal effect
Outline: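 Luminescence from CellTiter-Glo (30 min, RT) measured viability in the same wells as the beta-lactamase reporter readout. Cells: GeneBLAzer RXR-alpha HEK 293T, 2% charcoal-stripped FBS. Compound exposure 16 hr, 37 C.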

[2] = qHTS assay to identify small molecule antagonists of the retinoid acid receptor (RAR) signaling pathway - cell viability counter screen (AID 1159551); also: nearly all actives have a fitted effect of over 35% in size; also: potency is read from the fitted curve at half-maximal effect
Outline: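 C3RL4 RARE-luciferase cells, 1,000/well, incubated overnight, then dosed with compound plus 1 uM retinol (final). After 6 hr at 37 C, viability read by CellTiter-Glo ATP luminescence following 30 min at room temperature.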

[3] = qHTS assay to identify small molecule antagonists of the retinoic acid receptor (RAR) signaling pathway (AID 1159552; also: nearly all actives have a fitted effect of over 50% in size; also: potency is read from the fitted curve at half-maximal effect)
Outline: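 Luminescence from a RARE luciferase reporter in C3RL4 cells served as read-out. Cells received compounds together with 1 uM final retinol and incubated 6 hr at 37 C before detection reagent was added for 30 min at room temperature.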

[4] = target: Luciferin 4-monooxygenase (Photinus pyralis) (UniProt P08659); experiment: qHTS assay to identify small molecule inhibitors of firefly luciferase (AID 1224835); also: nearly all actives have a fitted effect of over 25% in size; also: potency is read from the fitted curve at half-maximal effect
Chain of Luciferin 4-monooxygenase (Photinus pyralis) (P08659 whole entry, looked up): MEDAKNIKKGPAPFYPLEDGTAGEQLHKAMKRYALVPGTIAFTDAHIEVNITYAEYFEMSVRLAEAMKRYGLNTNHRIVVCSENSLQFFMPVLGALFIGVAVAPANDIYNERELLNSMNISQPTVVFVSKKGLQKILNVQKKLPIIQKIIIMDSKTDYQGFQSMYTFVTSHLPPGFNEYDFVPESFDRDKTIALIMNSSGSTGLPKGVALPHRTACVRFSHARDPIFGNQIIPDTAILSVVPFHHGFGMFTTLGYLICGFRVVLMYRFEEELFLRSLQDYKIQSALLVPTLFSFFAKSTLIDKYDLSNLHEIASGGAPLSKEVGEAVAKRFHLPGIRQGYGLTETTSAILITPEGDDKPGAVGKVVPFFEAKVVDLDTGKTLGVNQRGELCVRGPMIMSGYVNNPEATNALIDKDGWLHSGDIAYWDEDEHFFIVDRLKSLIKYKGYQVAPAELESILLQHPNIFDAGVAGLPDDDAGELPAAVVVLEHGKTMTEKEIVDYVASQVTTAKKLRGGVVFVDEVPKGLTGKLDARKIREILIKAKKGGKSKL
Outline: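 Inhibition of purified Photinus luciferase is measured by luminescence. Substrate levels (D-luciferin, ATP) sit at their KM values. Each compound is tested in a concentration series.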

[5] = qHTS assay to identify small molecule agonists of the constitutive androstane receptor (CAR) signaling pathway - cell viability counter screen (AID 1224836); also: series mostly up to about 92 µM; nearly all actives have a fitted effect of over 45% in size
Outline: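 Viability read-out: CellTiter-Fluor fluorescence after 23 h compound exposure at 37 C/5% CO2 in double-stable HepG2-CYP2B6-hCAR cells, with PK11195 present at 0.75 uM final; compounds tested in 15-point titration.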

[6] = qHTS assay to identify small molecule antagonists of the constitutive androstane receptor (CAR) signaling pathway - cell viability counter screen (AID 1224837); also: nearly all actives have a fitted effect of over 45% in size; also: potency is read from the fitted curve at half-maximal effect
Outline: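 HepG2 cells stably carrying hCAR and CYP2B6-2.2kb reporter, stimulated with 50 nM CITCO and compounds at 15 concentrations for 23 h at 37 C. Viability measured by CellTiter-Fluor fluorescence.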

[7] = target: Nuclear receptor subfamily 1 group I member 3 (Homo sapiens) (UniProt Q14994); experiment: qHTS assay to identify small molecule agonists of the constitutive androstane receptor (CAR) signaling pathway (AID 1224839); also: nearly all actives have a fitted effect of over 15% in size; also: potency is read from the fitted curve at half-maximal effect
Chain of Nuclear receptor subfamily 1 group I member 3 (Homo sapiens) (Q14994 whole entry, looked up): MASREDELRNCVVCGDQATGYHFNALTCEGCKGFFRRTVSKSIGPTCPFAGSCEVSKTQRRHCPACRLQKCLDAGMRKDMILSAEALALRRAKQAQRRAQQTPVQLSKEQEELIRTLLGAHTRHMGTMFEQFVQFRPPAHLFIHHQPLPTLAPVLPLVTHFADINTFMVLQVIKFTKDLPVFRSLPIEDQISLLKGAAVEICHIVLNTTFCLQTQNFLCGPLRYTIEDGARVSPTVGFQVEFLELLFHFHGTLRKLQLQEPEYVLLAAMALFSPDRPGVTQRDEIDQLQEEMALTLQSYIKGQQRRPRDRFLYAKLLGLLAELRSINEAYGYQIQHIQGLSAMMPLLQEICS
Outline: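 Luminescence read-out (ONE-Glo, 30 min, room temperature) from double-stable HepG2-CYP2B6-hCAR cells exposed 24 h to 15-point compound series in presence of 0.75 uM PK11195 final.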

[8] = qHTS assay to identify small molecule agonists of the estrogen related receptor signaling pathway with the pleiotropic PPARgamma coactivator (PGC) from Tox21 10K library (AID 1224842); also: nearly all actives have a fitted effect of over 15% in size
Outline: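 Luminescence from One-Glo (30 min, room temperature) measured after PGC/ERR cells had 18 h at 37 C with pinned compound (23 nL in DMSO). Cells had been seeded at 2,000 per well and pre-incubated 6 h.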

[9] = target: Nuclear receptor subfamily 1 group I member 3 (Homo sapiens) (UniProt Q14994); experiment: qHTS assay to identify small molecule antagonists of the constitutive androstane receptor (CAR) signaling pathway (AID 1224838); also: nearly all actives have a fitted effect of over 40% in size
Outline: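 HepG2 cells stably carrying hCAR and a CYP2B6-2.2kb luciferase reporter, seeded 4 hrs before compound (15 concentrations). Stimulated with 50 nM CITCO for 24 hr at 37 C. ONE-Glo luminescence read after 30 min at room temperature.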

[10] = qHTS assay to identify small molecule antagonists of the estrogen related receptor signaling pathway with the pleiotropic PPARgamma coactivator (PGC) from Tox21 10K library - cell viability counter screen (AID 1224840; active = well fitted cell-killing curve with a large enough effect in the repeat runs, not every such curve was filed as active; also: nearly all actives have a fitted effect of over 40% in size; also: potency is read from the fitted curve at half-maximal effect)
Outline: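 PGC/ERR cells (2,000/well) plated 6 h, then compound-treated for 17.5 h at 37 C. Viability measured by CellTiter-Fluor fluorescence after 30 min at 37 C, multiplexed with the pathway assay.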

[11] = qHTS assay to identify small molecule antagonists of the estrogen related receptor signaling pathway with the pleiotropic PPARgamma coactivator (PGC) from Tox21 10K library (AID 1224841; call rule not given here; also: actives are mostly falling curves and most rising ones were filed inactive; nearly all actives have a fitted effect of over 50% in size; also: potency is read from the fitted curve at half-maximal effect)
Outline: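 PGC/ERR cell line, 2,000 cells/well, pre-incubated 6 hours at 37 C, then exposed to compounds for 18 hours at 37 C; luciferase read with One-Glo luminescence after 30 min at room temperature.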

[12] = target: Thyrotropin receptor (Homo sapiens) (UniProt P16473); experiment: qHTS assay to identify small molecule agonists of the thyroid stimulating hormone receptor (TSHR) signaling pathway (AID 1224843; calls by dose curve; also: nearly all actives have a fitted effect of over 45% in size; also: potency is read from the fitted curve at half-maximal effect)
Chain of Thyrotropin receptor (Homo sapiens) (P16473 whole entry, looked up): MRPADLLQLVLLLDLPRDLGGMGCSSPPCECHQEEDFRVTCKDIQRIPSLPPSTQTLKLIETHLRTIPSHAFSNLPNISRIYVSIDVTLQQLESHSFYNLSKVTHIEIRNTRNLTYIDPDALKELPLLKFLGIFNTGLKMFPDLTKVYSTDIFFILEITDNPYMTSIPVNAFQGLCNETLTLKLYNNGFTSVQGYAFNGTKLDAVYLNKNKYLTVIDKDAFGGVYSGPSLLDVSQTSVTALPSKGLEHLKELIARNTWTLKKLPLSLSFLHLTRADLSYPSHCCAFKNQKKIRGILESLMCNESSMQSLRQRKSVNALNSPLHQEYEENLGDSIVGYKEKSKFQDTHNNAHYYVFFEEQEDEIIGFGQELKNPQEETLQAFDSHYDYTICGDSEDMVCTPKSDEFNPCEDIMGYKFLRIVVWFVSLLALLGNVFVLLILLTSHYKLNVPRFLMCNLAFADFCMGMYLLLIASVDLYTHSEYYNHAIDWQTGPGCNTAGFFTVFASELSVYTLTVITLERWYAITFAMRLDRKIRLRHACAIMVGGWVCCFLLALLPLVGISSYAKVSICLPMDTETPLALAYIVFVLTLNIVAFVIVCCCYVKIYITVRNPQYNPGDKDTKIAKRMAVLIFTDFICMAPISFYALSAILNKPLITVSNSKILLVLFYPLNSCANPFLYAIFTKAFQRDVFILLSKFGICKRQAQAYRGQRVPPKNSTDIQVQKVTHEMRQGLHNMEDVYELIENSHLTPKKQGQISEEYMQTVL
Outline: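 Screening of the Tox21 10K collection used HEK293 cells engineered with TSHR at 800 cells per well. After a 30-min room-temperature compound exposure, HTRF cAMP reagents were added and fluorescence recorded 1 h later.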

[13] = qHTS assay to identify small molecule antagonists of the estrogen related receptor (ERR) signaling pathway from Tox21 library - cell viability counter screen (AID 1224834); also: nearly all actives have a fitted effect of over 30% in size; also: potency is read from the fitted curve at half-maximal effect
Outline: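 ERR reporter cells, 2,000 per well, rested 6 h, then exposed to compound in DMSO for 17.5 hours at 37 C. Viability read as fluorescence after 30 min with CellTiter-Fluor.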

[14] = qHTS assay to identify small molecule agonists of the retinoic acid receptor (RAR) signaling pathway (AID 1159553)
Outline: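 C3RL4 RARE-luciferase cells were seeded at 1,000/well and grown overnight at 37 C, then exposed to compounds for 6 hr at 37 C, 5% CO2. Luciferase reagent was added and luminescence was read after 30 min at room temperature.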

[15] = qHTS assay to identify small molecule antagonists of the estrogen related receptor (ERR) signaling pathway - cell viability counter screen (AID 1224818); also: series mostly up to about 46 µM
Outline: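 ERR cells, 2,000 per well, compound added after 6 h and incubated 17.5 h at 37 C. Viability read by CellTiter-Fluor fluorescence after a further 30 min at 37 C.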

[16] = qHTS assay to identify small molecule antagonists of the estrogen related receptor signaling pathway with the pleiotropic PPARgamma coactivator (PGC) cell viability counter screen (AID 1224822; also: series mostly up to about 46 µM)
Outline: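 PGC/ERR cells rested 6 h, then compound-treated 17.5 h at 37 C. CellTiter-Fluor added for 30 min at 37 C, viability measured by fluorescence intensity.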

| Compound | Potency [1] | Potency [2] | Potency [3] | Potency [4] | Potency [5] | Potency [6] | Potency [7] | Potency [8] | Potency [9] | Potency [10] | Potency [11] | Potency [12] | Potency [13] | Potency [14] | outcome [15] | Potency [16] |
| --- | --- | --- | --- | --- | --- | --- | --- | --- | --- | --- | --- | --- | --- | --- | --- | --- |
| CC(=O)/C=C/c1ccc2c(c1)OCO2 | inactive | inactive | inactive | 45 µM (active) | inactive | inactive | inactive | inactive |  |  |  |  |  |  |  |  |
| OC(Cc1ccccc1Cl)(Cn1cncn1)C1(Cl)CC1 (stereo not given) | inactive | inactive | inactive | inactive |  | inactive |  | inactive | inactive | inactive | 54.5 µM (active) | inactive |  |  |  |  |
| ClCCN1CCOCC1 | inactive | inactive | inactive | inactive | inactive | inactive |  | inactive |  | inactive | inactive | inactive | inactive |  |  |  |
| Nc1ccc([N+](=O)[O-])cc1Cl | inactive | inactive | inactive |  |  | inactive |  |  | inactive | inactive |  | inactive |  |  |  |  |
| Cc1cccc(OP(=O)(Oc2cccc(C)c2)Oc2cccc(C)c2)c1 | inactive | inactive | inactive | inactive |  | inactive | 30.6 µM (active) |  | inactive | inactive |  | inactive | inactive |  |  |  |
| N#CCc1ccc(Cl)cc1 | inactive | inactive | inactive | inactive | inactive | inactive |  | inactive |  | inactive | inactive |  | inactive |  |  |  |
| N#CCCSCCC#N | inactive | inactive |  | inactive | inactive | inactive | inactive |  | inactive | inactive |  | inactive | inactive | inactive |  |  |
| BrCC(Br)c1ccccc1 (stereo not given) | inactive | inactive | inactive |  | inactive | inactive |  |  |  | inactive |  | inactive | inactive |  |  |  |
| CC(C)C1CCC(Cc2ccc(Cl)cc2)C1(O)Cn1cncn1 (stereo not given) | 54.4 µM (active) | 60.5 µM (active) | 42.8 µM (active) | inactive |  |  | inactive | inactive |  |  | 15.2 µM (active) | 48.1 µM (active) | 53.9 µM (active) |  |  |  |
| CC(C)(c1ccc(O)c(-c2ccccc2)c1)c1ccc(O)c(-c2ccccc2)c1 | 24.5 µM (active) | 54.5 µM (active) | 54.5 µM (active) | inactive |  | 68.6 µM (active) | 17.2 µM (active) | inactive |  | 54.5 µM (active) | 48.6 µM (active) |  | 61.1 µM (active) |  |  |  |
| ClC(Cl)=C(c1ccc(Cl)cc1)c1ccc(Cl)cc1 | 56.3 µM (active) and 43.6 µM (active) | inactive |  | inactive | inactive | inactive |  | inactive | inactive | inactive | inactive |  | inactive | inactive |  |  |
| CCOP(=O)(NC(C)C)Oc1ccc(SC)c(C)c1 (stereo not given) | inactive | inactive |  |  |  |  |  |  |  |  |  |  |  | inactive | inactive |  |
| CSCCCN=C=S | inactive | inactive | inactive | inactive |  |  |  | inactive |  | inactive | inactive | inactive |  |  |  |  |
| N#C/C=C/c1ccccc1 | inactive | inactive | inactive | inactive | inactive | inactive | inactive |  |  | inactive |  |  | inactive |  |  |  |
| COc1ccc(OC)c(C=O)c1 | inactive | inactive | inactive | inactive | inactive | inactive |  |  |  | inactive |  |  | inactive |  |  |  |
| ClC1=C(Cl)[C@]2(Cl)[C@@H]3[C@@H](Cl)[C@H](Cl)C[C@@H]3[C@@]1(Cl)C2(Cl)Cl | inactive | inactive | inactive | inactive |  | inactive | inactive | inactive | inactive | inactive | inactive |  | inactive |  |  |  |
| CC1(C)CC/C(=C/c2ccc(Cl)cc2)C1(O)Cn1cncn1 (stereo not given) | inactive | inactive |  | inactive |  | 68.2 µM (active) | inactive |  |  |  |  |  |  | inactive | inactive | inactive |
| CCCN(CC)CC1COC2(CCC(C(C)(C)C)CC2)O1 (stereo not given) | inactive | inactive |  | inactive | inactive | inactive | inactive |  | inactive | inactive |  | inactive | inactive | inactive |  |  |
| O=C(NC(=O)c1c(F)cccc1F)Nc1cc(Cl)c(OC(F)(F)C(F)F)c(Cl)c1 | inactive | inactive | inactive | inactive |  | inactive | 2.17 µM (active) |  |  | inactive |  | inactive | inactive |  |  |  |
| CCC(C)(C)C(=O)OC1=C(c2ccc(Cl)cc2Cl)C(=O)OC12CCCCC2 | inactive | inactive | inactive | 31.7 µM (active) |  | inactive | inactive |  |  | inactive | inactive | inactive | inactive |  |  |  |
| N#Cc1ccccc1Cl | inactive | inactive | inactive | inactive | inactive | inactive |  | inactive |  | inactive |  | inactive | inactive |  |  |  |
| Oc1ccc2ccc3cccc4ccc1c2c34 | 49 µM (active) | inactive | inactive | 79.6 µM (active) | inactive | inactive | 61.1 µM (active) |  |  | inactive |  | inactive | inactive |  |  |  |
| CCc1ccccc1C | inactive | inactive | inactive | inactive | inactive | inactive |  | inactive |  | inactive | inactive | inactive | inactive |  |  |  |
| CCOc1cc(C(C)(C)C)ccc1C1COC(c2c(F)cccc2F)=N1 (stereo not given) | 14.9 µM (active) | inactive |  | inactive | inactive | inactive | 18.6 µM (active) | inactive | inactive | inactive |  |  | inactive | inactive |  |  |
